In PubChem BioAssay (NCATS):
Inconclusive results are not listed. A number with no mark means an inactive call. Active and inactive are the calls of the source. Calls follow the shape of the dose curve; as a rule, active = well fitted cell-killing curve with a large enough effect; inconclusive = small, poorly fitted or top-dose-only effect, or effect the other way; inactive = no such curve, though single readings can be large or run the other way.

Assay: Viability qHTS for spleen associated tyrosine kinase inhibitor (SYKi) drug resistant MV4-11 cells (AID 1963824); also: nearly all actives have a fitted effect of over 35% in size
Conditions: SYKi-resistant MV4-11 viability, CellTiter-Glo, 72 h; series mostly up to 45 µM; viability, % of control: at the top concentration
Outline: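 CellTiter-Glo luminescence, read 10 min after reagent addition, reports viability after a 72 hr compound exposure. Cells are an MV4-11 line made resistant to SYK inhibition, seeded at 500 per well onto compound-containing plates.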
Potency is read from the fitted curve at half-maximal effect.

Question: For COc1cc(-c2nc(N[C@H](CO)Cc3ccccc3)ccc2C(=O)NCCOc2ccccc2)cc(OC)c1OC, which Potency is on record?
Answer: 25.9 µM (active)

Question: Which Potency does the source give for C=C1C(=O)O[C@@H]2C(OC(=O)/C(C)=C\C)/C(C)=C\C(=O)/C=C(\C)C[C@H](O)[C@@H]12 (stereo not given in full) here?
Answer: 1.01 µM (active)

Question: With CC(CC(C)O[C@@H]1O[C@H](CO)[C@@H](O)[C@H](O)[C@H]1O)OC(=O)/C=C/c1ccc(O)cc1 (stereo not given in full) as the molecule, how does the “viability, % of control” value read?
Answer: 87.1% [at 17.3 µM]

Question: For CNC(=O)c1ccccc1Nc1cc(Nc2ccc(N3CCOCC3)cc2OC)ncc1C(F)(F)F, which Potency is on record?
Answer: 0.326 µM (active)

Question: With C=C1C(O)C[C@@H]2C(C(=O)O)=CO[C@@H](O[C@@H]3O[C@H](CO)[C@@H](O)[C@H](O)[C@H]3OC(=O)c3ccc(O)cc3)[C@H]12 (stereo not given in full) as the molecule, how does the “viability, % of control” value read?
Answer: 85.3% [at 17.3 µM]

Question: For CC#C[C@@H](CC(=O)O)c1ccc(OCc2ccc(CN3CCC4(C=Cc5ccccc54)CC3)s2)cc1, which Potency is on record?
Answer: 11.6 µM (active)

Question: With C/C=C(\C)C(=O)O[C@H]1C=C(CO)C(=O)[C@H](OC(C)=O)[C@H]1C(C)C as the molecule, how does the Potency read?
Answer: 1.8 µM (active)

Question: With CC(/C=C/C1(O)C2(C)COC1(C)CC(=O)C2)O[C@@H]1O[C@H](CO)[C@@H](O)[C@H](O)[C@H]1O (stereo not given in full) as the molecule, how does the “viability, % of control” value read?
Answer: 93.2% [at 17.3 µM]

Question: For Nc1nc2c(ncn2[C@@H]2O[C@H](CO)[C@@H](O)[C@H]2O)c(=O)[nH]1, which “viability, % of control” value is on record?
Answer: 69.5%

Question: Which “viability, % of control” value does the source give for O=C(O)Cc1cn(C2OCC(O)C(O)C2O[C@@H]2O[C@H](CO)[C@@H](O)[C@H](O)[C@H]2O)c2ccccc12 (stereo not given in full) here?
Answer: 77.7% [at 17.3 µM]
